PubChem BioAssay AID2517 (National Center for Advancing Translational Sciences (NCATS), 2012)
Screen size: about 350,000 compounds; about 1,200 (0.34%) were called active. About 3% were inconclusive and are not listed. The sample holds actives, similar compounds and a random draw of the others, so the mix is not that of the screen. Calls follow the shape of the dose curve; as a rule, active = well fitted inhibition curve with a large enough effect; inconclusive = small, poorly fitted or top-dose-only effect; inactive = no such curve, though single readings can be large or run the other way.

Target: DNA repair nuclease/redox regulator APEX1 (Homo sapiens) (UniProt P27695)
Sequence (P27695 whole entry, looked up): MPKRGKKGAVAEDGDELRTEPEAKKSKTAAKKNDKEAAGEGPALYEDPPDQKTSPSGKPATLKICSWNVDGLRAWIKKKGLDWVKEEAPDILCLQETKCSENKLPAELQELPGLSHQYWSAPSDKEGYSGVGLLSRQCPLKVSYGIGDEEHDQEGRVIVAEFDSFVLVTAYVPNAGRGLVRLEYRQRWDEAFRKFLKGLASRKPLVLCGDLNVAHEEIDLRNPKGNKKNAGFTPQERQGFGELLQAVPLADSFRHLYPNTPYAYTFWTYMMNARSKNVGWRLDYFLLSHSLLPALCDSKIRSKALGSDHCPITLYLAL
Assay: qHTS Assay for Inhibitors of the Human Apurinic/apyrimidinic Endonuclease 1 (APE1); also: nearly all actives have a fitted effect of over 55% in size;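 as to activity change, negative = inhibition: plate controls were vehicle for no effect and reference inhibitor for full effect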
Conditions: recombinant APE1, TAMRA/BHQ-2 abasic DNA cleavage fluorescence; activity change, negative = inhibition: at 65.8 µM (top of the series)
Source text: The apurinic/apyrimidinic endonuclease APE1 is the primary mammalian enzyme responsible for the removal of abasic (or AP) sites in DNA and functions centrally in the base excision DNA repair (BER) pathway. […] Thus, targeting APE1 could improve the efficacy of current treatment paradigms by promoting selective sensitization or protection of diseased and normal cells, respectively.
Inhibition of APE1 activity was screened by utilizing double-stranded short substrate containing tetrahydrofuran (THF) abasic site labeled with rhodamine-type fluorophore (TAMRA) at the 5'-end and with non-fluorescent Black Hole Quencher-2 (BHQ-2) at the opposing 3'-end. An increase in the fluorescence intensity due to incision of the abasic site by APE1 was used to measure the enzyme activity.
NIH Chemical Genomics Center [NCGC]
NIH Molecular Libraries Probe Centers Network [MLPCN]
Assay Provider: David M. Wilson, III, National Institute on Aging, NIH
Three uL of enzyme solution (0.75 nM APE1 final concentration) was dispensed to 1536-well Greiner black solid bottom plates. […] The plates were incubated for 15 min at room temperature, and then 1 uL of substrate solution (50 nM final concentration of TAMRA/BHQ-2) was added to start the reaction. The plates were immediately transferred into ViewLux High-throughput CCD imager (Perkin-Elmer) in order to measure the reaction progress in kinetic mode (three reads every 60 seconds) using 525 nm excitation and 598 nm emission fluorescence protocol. The fluorescence intensity difference between the third and the first time points was used to compute reaction progress. Results were normalized to buffer only columns and NSC13755 positive controls and negative control DMSO treated wells.
Potency is read from the fitted curve at half-maximal effect.

Potency, active:
COc1ccc2[nH]c3c(C)c4cc[n+](C)cc4c(C)c3c2c1 12.6 µM
O=c1nc2s/c(=C\c3ccco3)c(=O)n2nc1Cc1ccccc1 4.47 µM
N#Cc1c(-c2cccs2)nc(SCC(=O)c2ccc(Br)cc2)[nH]c1=O 39.8 µM
CN(C(=O)COC(=O)c1cc(-c2ccco2)nc2ccccc12)C1CCS(=O)(=O)C1 (configuration not stated) 7.94 µM

Potency, inactive:
Cn1cc(-c2nc3cnc(N4CCNCC4)nc3n(CCc3ccccc3)c2=O)c2ccccc21

Activity change, negative = inhibition, inactive:
CC(C)(C)OC(=O)C[C@@H]1C/C=C\C[C@H](CC(=O)N[C@@H](CO)Cc2ccccc2)C(=O)N[C@H](Cc2ccccc2)COC1=O -4.67%
O=C(CCNC(=O)c1ccccc1Cl)NN=Cc1ccco1 -5.79%
CCOC(=O)C(Cc1ccccc1)NC(=O)CCC(=O)c1ccc(OC)cc1 (configuration not stated) 24.9%
CCCCC/C=C/C=C/C=O 2.61%
COc1ccc(CC(N)C(=O)NC2C(O)[C@H](n3cnc4c(N(C)C)ncnc43)O[C@@H]2CO)cc1 (some centres not stated) -0.283%
Cc1csc(-c2coc3cc(O[C@@H]4O[C@H](CO)[C@@H](O)[C@@H](O)[C@H]4O)ccc3c2=O)n1 -2.33%
Cc1ccc(-c2nn(-c3ccccc3)cc2/C=C2\SC(=S)N(CCCCCC(=O)O)C2=O)o1 -84.3%
CCCn1c(C)nc2c(NCCCCN(CC)CC)nc(C)nc21 -4.94%
CC/C=C\C/C=C\C/C=C\C/C=C\C/C=C\C/C=C\CCC(=O)NC(C)C(=O)O (configuration not stated) -0.719%
CN(C(=O)COC(=O)Cc1ccccc1[N+](=O)[O-])C1CCS(=O)(=O)C1 (configuration not stated) 8.91%
COc1cccc(S(=O)(=O)NCc2ccc(C(=O)NCc3ccccn3)cc2)c1 7.86%
C[C@H]1Cc2c(COc3ccccc3)nc3c(c2CO1)CN(C(=O)Nc1cccc(C#N)c1)CC3 -2.12% [at 12.4 µM]
O=C(Cl)c1ccc([N+](=O)[O-])cc1 21.4%
O=c1c(-c2ccc(F)cc2)nc2cnc(N3CCNCC3)nc2n1Cc1cccs1 12.1%
COc1ccc2[nH]c(C(=O)N3CCN(C)CC3)c(C)c2c1 -10.7%
COc1ccc2c(c1)O[C@@H](c1ccc3c(c1)OCO3)[C@H](OC(=O)NCc1ccco1)C2=O 2.67%
CCC[C@@H]1C[C@@]1(CCC)C(NC(=O)c1ccc(-c2ccccc2)cc1)c1cccc(Cl)c1 (some centres not stated) -0.889%
